This is an account of results in ChEMBL document CHEMBL2218924, “A broad activity screen in support of a chemogenomic map for kinase signalling research and drug discovery” (Biochem J, 2013).

Assay [1] deals with Death-associated protein kinase 1 (Homo sapiens) (UniProt P53355). Particulars: at 10 µM.
Assay [2] has as its target Death-associated protein kinase 2 (Homo sapiens) (UniProt Q9UIK4). Particulars: at 1 µM.
Assay [3] has the same target. To be noted: at 10 µM.
In assay [4] the target is T1, Serine/threonine-protein kinase DCLK2 (Homo sapiens) (UniProt Q8N568).
T1 sequence (whole entry): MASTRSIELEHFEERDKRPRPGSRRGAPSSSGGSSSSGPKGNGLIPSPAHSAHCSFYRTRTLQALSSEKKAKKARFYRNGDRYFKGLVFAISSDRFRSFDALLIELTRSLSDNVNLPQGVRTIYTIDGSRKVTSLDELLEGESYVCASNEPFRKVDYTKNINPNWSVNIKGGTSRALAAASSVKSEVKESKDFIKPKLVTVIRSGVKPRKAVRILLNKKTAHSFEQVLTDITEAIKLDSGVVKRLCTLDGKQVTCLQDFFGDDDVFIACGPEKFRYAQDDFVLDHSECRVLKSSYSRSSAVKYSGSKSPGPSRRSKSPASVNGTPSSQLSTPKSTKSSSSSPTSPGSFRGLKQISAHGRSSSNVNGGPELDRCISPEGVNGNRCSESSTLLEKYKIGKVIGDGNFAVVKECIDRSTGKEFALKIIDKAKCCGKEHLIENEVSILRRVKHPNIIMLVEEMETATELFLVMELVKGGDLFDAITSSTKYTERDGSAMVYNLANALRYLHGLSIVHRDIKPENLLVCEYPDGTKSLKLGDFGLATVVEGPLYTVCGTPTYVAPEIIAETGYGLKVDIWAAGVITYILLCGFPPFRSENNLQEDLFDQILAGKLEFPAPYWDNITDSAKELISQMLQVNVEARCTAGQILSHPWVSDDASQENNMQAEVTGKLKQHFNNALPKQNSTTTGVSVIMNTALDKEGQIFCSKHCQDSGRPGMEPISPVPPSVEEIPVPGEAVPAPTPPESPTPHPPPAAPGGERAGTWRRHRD
Particulars: at 1 µM.

For assay [5], the target named is T1, Serine/threonine-protein kinase DCLK2 (Homo sapiens). Particulars: at 10 µM.
Assay [6] deals with T2, Discoidin domain-containing receptor 2 (Homo sapiens) (UniProt Q16832).
T2 sequence (whole entry): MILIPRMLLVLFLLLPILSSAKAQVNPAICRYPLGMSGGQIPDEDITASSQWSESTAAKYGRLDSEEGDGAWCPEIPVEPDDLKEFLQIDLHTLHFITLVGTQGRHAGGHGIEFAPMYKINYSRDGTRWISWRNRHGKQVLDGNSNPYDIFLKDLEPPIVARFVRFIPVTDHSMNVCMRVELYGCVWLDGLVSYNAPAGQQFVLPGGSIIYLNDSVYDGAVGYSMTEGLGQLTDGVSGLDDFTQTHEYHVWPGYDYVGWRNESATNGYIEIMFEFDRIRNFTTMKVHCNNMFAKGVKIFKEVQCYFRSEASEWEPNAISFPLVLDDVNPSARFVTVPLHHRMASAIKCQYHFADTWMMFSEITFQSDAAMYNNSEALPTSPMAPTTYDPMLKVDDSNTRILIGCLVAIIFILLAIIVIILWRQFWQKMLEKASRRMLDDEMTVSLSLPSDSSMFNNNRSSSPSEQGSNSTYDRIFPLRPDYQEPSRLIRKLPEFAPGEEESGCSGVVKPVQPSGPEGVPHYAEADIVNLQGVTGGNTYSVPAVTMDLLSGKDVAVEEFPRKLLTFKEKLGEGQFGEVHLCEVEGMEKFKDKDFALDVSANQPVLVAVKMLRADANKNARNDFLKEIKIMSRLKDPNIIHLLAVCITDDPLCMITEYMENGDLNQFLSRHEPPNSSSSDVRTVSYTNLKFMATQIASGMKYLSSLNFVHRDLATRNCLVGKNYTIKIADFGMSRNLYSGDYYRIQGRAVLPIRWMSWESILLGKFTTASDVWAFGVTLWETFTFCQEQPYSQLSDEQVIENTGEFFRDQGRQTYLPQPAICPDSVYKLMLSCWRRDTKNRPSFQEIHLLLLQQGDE
Particulars: at 1 µM.

In assay [7] the target is T2, Discoidin domain-containing receptor 2 (Homo sapiens). Particulars: at 10 µM.
Assay [8] deals with T3, Myotonin-protein kinase (Homo sapiens) (UniProt Q09013).
T3 sequence (whole entry): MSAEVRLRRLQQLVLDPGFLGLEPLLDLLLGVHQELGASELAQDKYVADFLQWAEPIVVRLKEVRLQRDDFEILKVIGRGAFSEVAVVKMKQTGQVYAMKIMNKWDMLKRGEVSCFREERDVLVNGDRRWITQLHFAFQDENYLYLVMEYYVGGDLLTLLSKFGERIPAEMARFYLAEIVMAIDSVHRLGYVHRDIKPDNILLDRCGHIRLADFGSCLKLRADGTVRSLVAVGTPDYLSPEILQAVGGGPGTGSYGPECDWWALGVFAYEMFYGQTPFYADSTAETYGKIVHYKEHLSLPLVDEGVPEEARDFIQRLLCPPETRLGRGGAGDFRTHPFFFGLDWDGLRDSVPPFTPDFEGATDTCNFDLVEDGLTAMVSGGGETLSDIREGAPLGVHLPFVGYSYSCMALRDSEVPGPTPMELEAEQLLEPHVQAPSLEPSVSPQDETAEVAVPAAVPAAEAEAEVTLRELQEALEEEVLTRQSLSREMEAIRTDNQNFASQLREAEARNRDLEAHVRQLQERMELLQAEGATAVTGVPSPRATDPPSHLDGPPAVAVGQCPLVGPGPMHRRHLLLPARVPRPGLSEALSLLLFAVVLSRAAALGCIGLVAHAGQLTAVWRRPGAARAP
To be noted: at 10 µM.

Assay [9] addresses T4, Serine/threonine-protein kinase 17A (Homo sapiens) (UniProt Q9UEE5).
T4 sequence (whole entry): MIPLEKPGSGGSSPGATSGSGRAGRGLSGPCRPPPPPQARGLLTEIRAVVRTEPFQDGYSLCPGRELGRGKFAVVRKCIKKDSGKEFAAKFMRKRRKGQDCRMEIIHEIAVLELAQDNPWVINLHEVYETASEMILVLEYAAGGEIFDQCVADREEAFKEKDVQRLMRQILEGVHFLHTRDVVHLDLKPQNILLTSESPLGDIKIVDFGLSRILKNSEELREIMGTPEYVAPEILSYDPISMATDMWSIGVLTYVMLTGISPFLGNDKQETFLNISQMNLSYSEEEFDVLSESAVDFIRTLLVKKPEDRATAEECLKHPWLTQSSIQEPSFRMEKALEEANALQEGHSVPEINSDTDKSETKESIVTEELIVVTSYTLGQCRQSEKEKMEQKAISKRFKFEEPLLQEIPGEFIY
To be noted: at 1 µM.

Assay [10] addresses T3, Myotonin-protein kinase (Homo sapiens). Particulars: at 1 µM.

The structures appear in SMILES notation.

Death-associated protein kinase 2 (Homo sapiens), sequence (Q9UIK4 whole entry, looked up): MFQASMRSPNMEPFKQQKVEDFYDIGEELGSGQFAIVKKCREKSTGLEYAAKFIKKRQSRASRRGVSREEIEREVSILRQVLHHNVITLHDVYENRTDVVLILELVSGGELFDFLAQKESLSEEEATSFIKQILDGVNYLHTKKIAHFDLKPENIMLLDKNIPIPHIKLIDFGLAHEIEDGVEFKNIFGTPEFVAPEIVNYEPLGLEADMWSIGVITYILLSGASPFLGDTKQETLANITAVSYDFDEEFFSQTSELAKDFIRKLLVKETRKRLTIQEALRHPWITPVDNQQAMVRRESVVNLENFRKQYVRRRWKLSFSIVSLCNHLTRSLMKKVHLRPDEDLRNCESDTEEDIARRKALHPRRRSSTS
Death-associated protein kinase 1 (Homo sapiens), sequence (P53355 whole entry, looked up): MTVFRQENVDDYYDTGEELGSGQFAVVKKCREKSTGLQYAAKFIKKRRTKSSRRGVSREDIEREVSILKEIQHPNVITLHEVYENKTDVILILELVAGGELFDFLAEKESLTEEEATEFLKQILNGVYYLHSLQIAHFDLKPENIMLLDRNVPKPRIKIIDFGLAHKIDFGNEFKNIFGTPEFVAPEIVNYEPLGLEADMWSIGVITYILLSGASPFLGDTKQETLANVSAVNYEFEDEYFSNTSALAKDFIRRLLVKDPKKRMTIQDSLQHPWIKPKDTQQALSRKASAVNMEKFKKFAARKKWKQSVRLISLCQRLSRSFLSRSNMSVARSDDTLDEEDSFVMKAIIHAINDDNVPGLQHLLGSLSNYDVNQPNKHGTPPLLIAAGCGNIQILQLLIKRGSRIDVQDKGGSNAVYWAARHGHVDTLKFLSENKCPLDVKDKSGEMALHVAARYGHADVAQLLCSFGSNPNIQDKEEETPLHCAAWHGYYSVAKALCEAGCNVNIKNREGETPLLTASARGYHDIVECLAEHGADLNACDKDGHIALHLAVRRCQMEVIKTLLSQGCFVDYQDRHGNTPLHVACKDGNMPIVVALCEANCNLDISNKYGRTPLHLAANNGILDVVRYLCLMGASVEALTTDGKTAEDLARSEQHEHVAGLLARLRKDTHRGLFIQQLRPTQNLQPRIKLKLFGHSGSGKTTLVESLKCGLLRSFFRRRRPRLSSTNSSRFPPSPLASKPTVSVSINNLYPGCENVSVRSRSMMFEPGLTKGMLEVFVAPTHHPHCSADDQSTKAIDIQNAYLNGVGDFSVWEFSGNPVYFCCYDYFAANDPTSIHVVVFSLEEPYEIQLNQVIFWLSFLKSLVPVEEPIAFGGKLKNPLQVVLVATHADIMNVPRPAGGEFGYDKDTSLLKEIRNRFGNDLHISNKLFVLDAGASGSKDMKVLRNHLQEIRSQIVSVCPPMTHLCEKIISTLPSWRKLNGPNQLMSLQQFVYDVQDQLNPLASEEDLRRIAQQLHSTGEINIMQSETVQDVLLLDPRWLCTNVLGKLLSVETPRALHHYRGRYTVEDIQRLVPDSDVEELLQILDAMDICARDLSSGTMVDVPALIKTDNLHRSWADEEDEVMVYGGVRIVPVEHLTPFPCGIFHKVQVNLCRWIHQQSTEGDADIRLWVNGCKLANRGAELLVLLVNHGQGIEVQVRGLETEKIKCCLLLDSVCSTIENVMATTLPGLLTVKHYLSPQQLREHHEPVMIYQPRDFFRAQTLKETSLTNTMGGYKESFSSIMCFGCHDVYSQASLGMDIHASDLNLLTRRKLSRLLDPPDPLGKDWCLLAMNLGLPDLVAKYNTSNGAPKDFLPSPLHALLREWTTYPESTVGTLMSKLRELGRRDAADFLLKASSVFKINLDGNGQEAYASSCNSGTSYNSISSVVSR

For `Oc1c2ccccc2c2c3c(cccc13)N=N2`, the residual activity came to 68% in [1]; 87% in [2]; 43% in assay [3]; 116% in assay [4]; 51% in assay [5]; 93% in assay [6]. Also, the residual activity in assay [7] was determined as 92%; in assay [8], 68%; in assay [9] it was 6%.

In the case of `COc1cc2ncnc(Nc3ccc(NC(=O)c4ccccc4)cc3)c2cc1OC`, the residual activity in assay [1] was 83%; in assay [2], 98%; in assay [3], 106%; in assay [4], 99%; in [5], 104%; in assay [7] it was 89%. In addition, the residual activity in assay [10] was found to be 110%; in assay [8] it was 145%; in assay [9] it was 75%.

`COc1cccc(-c2cc(=O)c3ccccc3o2)c1N`: the residual activity in [1] worked out at 90%; in assay [2] it was 99%; in [3] it was 99%; in assay [4] it was 107%; in assay [5], 120%; in [6] it was 91%. For the same molecule, the results for the residual activity in assay [10], in [8] and in assay [9] were 122%, 96% and 101%, respectively.

In the case of `Nc1nc(Nc2ccc(S(N)(=O)=O)cc2)nn1C(=S)Nc1c(F)cccc1F`, the residual activity in assay [2] is 84%; in assay [3] it was 43%; in [4], 13%; in [5], 2%; in [6] it was 74%; in [7] it was 28%. Besides, the residual activity in assay [10] is 122%; in assay [8], 31%; in assay [9], 1%.

Turning to `Oc1ccc(Nc2nc(-c3ccc(Cl)cc3)cs2)cc1`, the residual activity in [1] was found to be 107%; in assay [2], 101%; in assay [3], 107%; in assay [4], 123%; in assay [5], 179%; in assay [6], 97%. The residual activity came out at 104% in assay [7], 100% in assay [10], 98% in assay [8] and 119% in assay [9].

For `CC#CC(=O)Nc1cc2c(Nc3ccc(F)c(Cl)c3)ncnc2cn1`, the residual activity turned out to be 90% in [1]; 88% in assay [2]; 104% in assay [3]; 77% in [4]; 96% in assay [5]; 96% in [6]. In addition, the residual activity in assay [7] was found to be 93%; in assay [10] it was 113%; in assay [8], 115%; in assay [9], 105%.

Regarding `N#CCCc1ccc2c(c1)-c1[nH]c3ccc([N+](=O)[O-])cc3c1CC(=O)N2`, the residual activity in assay [9] was 11%.

For the molecule `O=C(Nc1cccc(Nc2nccc(Nc3cccc(C(F)(F)F)c3)n2)c1)C1CC1`, the residual activity was found to be 60% in assay [1]; 93% in assay [2]; 68% in assay [3]; 82% in [4]; 102% in assay [5]; 79% in assay [6]. Also, the residual activity in assay [7] was 30%; in assay [10] it was 72%; in assay [8], 125%; in [9], 73%.

Consider `CO[C@H]1C[C@@H]2CC[C@@H](C)[C@@](O)(O2)C(=O)C(=O)N2CCCC[C@H]2C(=O)O[C@H]([C@H](C)C[C@@H]2CC[C@@H](O)[C@H](OC)C2)CC(=O)[C@H](C)/C=C(\C)[C@@H](O)[C@@H](OC)C(=O)[C@H](C)C[C@H](C)/C=C/C=C/C=C/1C`, for which the residual activity in assay [1] stood at 108%; in assay [2], 93%; in [3] it was 110%; in assay [4] it was 137%; in assay [5], 360%; in assay [6] it was 115%. The residual activity in [7] worked out at 110%; in [10] it was 145%; in [8], 139%; in assay [9] it was 113%.

With `CN(C)CCCn1cc(C2=C(c3c[nH]c4ccccc34)C(=O)NC2=O)c2ccccc21`, the residual activity in assay [1] came to 75%; in assay [2], 72%; in assay [3] it was 33%; in assay [5] it was 88%; in assay [6], 113%; in assay [7], 82%. Besides, the figures for the residual activity in [10], in assay [8] and in assay [9] were 31%, 25% and 108%, respectively.

For `O=C1NC(=O)/C(=C\c2ccc3nccnc3c2)S1`, the residual activity in assay [1] is 78%; in [2], 68%; in assay [3], 27%; in assay [4], 73%; in assay [5], 71%; in [6], 109%. Also, the residual activity amounted to 101% in assay [7], 114% in [10], 122% in assay [8] and 63% in [9].

In the case of `O=C(Nc1cccc(Nc2cc(Nc3cccc(C(F)(F)F)c3)ncn2)c1)C1CC1`, the residual activity in assay [1] worked out at 100%; in assay [2], 91%; in assay [3], 91%; in [4], 92%; in assay [5], 109%; in assay [6] it was 81%. Besides, the residual activity came out at 94% in [7], 100% in assay [10], 106% in assay [8] and 81% in assay [9].

On to `O=C1Nc2ccccc2/C1=C1/Nc2ccccc2/C1=N\OCCC(O)CO` (stereo unspecified), for which the residual activity in assay [1] was determined as 43%; in [2] it was 49%; in assay [3], 12%; in assay [4], 99%; in assay [5], 35%; in assay [6], 76%. The residual activity in assay [7] stood at 46%; in assay [10] it was 115%; in assay [8], 69%; in assay [9] it was 5%.

With `Nc1ccc2ncnc(NCCc3ccc(Oc4ccccc4)cc3)c2c1`, the residual activity in assay [1] was 75%; in [2], 105%; in assay [3] it was 100%; in assay [4], 110%; in assay [5], 87%; in [6] it was 91%. The residual activity in assay [7] is 90%; in assay [10], 98%; in assay [8] it was 86%; in assay [9] it was 62%.

Turning to `CO[C@H]1[C@@H](OC)C[C@H](C)[C@@H](OC)C2=CC(=O)C=C(NC(=O)/C(C)=C/C=C/[C@H](OC)[C@@H](OC(N)=O)/C(C)=C/[C@@H]1C)C2=O`, the residual activity in assay [1] is 78%; in assay [2] it was 104%; in assay [3] it was 114%; in [4], 89%; in assay [5] it was 75%; in assay [6] it was 98%. In addition, the residual activity in assay [7] came out at 99%; in assay [10] it was 147%; in assay [8], 127%; in assay [9], 86%.

For `CCN(CC)C(=O)c1ccc(Nc2nc(OCC3CCCCC3)c3nc[nH]c3n2)cc1`, the residual activity in assay [1] stood at 54%; in assay [2] it was 96%; in assay [3], 68%; in [5] it was 99%; in assay [6], 93%; in assay [7], 66%. For the same molecule, the residual activity in assay [9] was 23%.

Regarding `N#Cc1cnc2cnc(NCc3cccnc3)cc2c1Nc1ccc(F)c(Cl)c1`, the residual activity in assay [1] came out at 55%; in assay [2], 14%; in assay [3] it was 2%; in assay [6] it was 80%; in [7], 53%; in [10], 100%. The residual activity was found to be 69% in assay [8] and 30% in [9].
